Data as given in PubChem BioAssay AID2284205 (EPA ToxCast).
Active and inactive are the calls of the source. The calls were made as follows: active = hit-call score of the fitted dose curve at least 0.9, where 1 is the maximum; inactive = score below 0.9.

These compounds were tested against Peroxisome proliferator-activated receptor gamma (Homo sapiens) (UniProt P37231) (assay: ERF_TW_NR_hPPARG: Eurofins (ERF) Nuclear Receptor (NR) Radioligand Binding LeadHunter Assay for human Peroxisome Proliferator-activated Receptor gamma (PPARg) Agonism, conducted at Taiwan lab site).
Description: ERF_TW_NR_hPPARG is a biochemical, single-readout assay that uses extracted gene-proteins in a cell-free assay. Measurements were taken 24 hour after chemical dosing in a 96-well plate. See PPARgamma Human NHR Binding (Agonist Radioligand) Assay, Panlabs.ERF_TW_NR_hPPARG is an assay component calculated from the ERF_TW_NR_hPPARG assay. It is designed to measure radioligand binding using a type of binding reporter as detected by scintillation counting with radiometry technology.Data from the assay component ERF_TW_NR_hPPARG was analyzed at the assay endpoint, ERF_TW_NR_hPPARG, in the positive analysis fitting direction relative to DMSO as the negative control and baseline of activity. Using a type of binding receptor, gain-of-signal activity can be used to understand changes in binding receptor as they relate to gene PPARG.To generalize the intended target to other relatable targets, this assay endpoint is annotated to the nuclear receptor intended target family, where the subfamily is non-steroidal.
Human recombinant PPARgamma-LBD expressed in insect cells are used in modified Tris-HCl buffer pH 7.2. A 0.03 ug aliquot is incubated with 5 nM [3H]Rosiglitazone and 1 ug anti-GST antibody for 24 hours at 4C. Non-specific binding is estimated in the presence of 10 uM rosiglitazone. Receptors are counted to determine [3H]Rosiglitazone specifically bound. Compounds are screened at 10 uM.Test Sample Requirements: Minimum for 1) Screen: 25 ul of 10 mM stock -OR- 1 mg (pre-weighed). 2) Dose Response: 60 ul of 10 mM stock -OR- 1 mg (pre-weighed).

Chain of Peroxisome proliferator-activated receptor gamma (Homo sapiens) (P37231 whole entry, looked up): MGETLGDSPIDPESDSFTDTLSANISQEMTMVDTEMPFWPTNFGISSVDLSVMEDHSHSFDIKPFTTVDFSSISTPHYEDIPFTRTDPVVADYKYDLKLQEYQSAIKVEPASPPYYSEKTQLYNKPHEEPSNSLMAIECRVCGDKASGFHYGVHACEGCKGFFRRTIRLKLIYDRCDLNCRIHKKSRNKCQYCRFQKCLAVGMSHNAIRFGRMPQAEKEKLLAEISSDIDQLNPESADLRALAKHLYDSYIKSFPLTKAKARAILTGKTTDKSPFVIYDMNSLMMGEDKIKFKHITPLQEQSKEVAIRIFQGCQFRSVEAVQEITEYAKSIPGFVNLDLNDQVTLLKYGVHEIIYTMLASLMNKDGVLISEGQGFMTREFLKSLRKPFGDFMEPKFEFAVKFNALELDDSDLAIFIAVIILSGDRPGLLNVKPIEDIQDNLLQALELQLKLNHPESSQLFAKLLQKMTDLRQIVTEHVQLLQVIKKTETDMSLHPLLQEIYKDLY

AC50, active:
O=C(CC(=O)C(F)(F)C(F)(F)C(F)(F)F)c1cccs1 7.47 µM, O=C(O)C(F)(F)C(F)(F)C(F)(F)C(F)(F)C(F)(F)C(F)(F)C(F)(F)C(F)(F)Cl 13.4 µM, O=S(=O)(O)C(F)(F)C(F)(F)C(F)(F)C(F)(F)C(F)(F)C(F)(F)C(F)(F)F 31.7 µM
